# Laboratory results published in PubChem BioAssay AID1851 (National Center for Advancing Translational Sciences (NCATS), 2009).
# Screen size: about 16,000 compounds; about 4,000 (25%) were called active. Not shown: some 26% with an inconclusive outcome. The call rests on the fitted dose curve; in most records, active means well fitted curve in the direction sought with a large enough effect; inconclusive means small, poorly fitted or top-dose-only effect, or effect the other way; inactive means no such curve, though single readings can be large or run the other way. Not all results are given here.
# Molecular target: Cytochrome P450 2C9 (Homo sapiens) (UniProt P11712)
# Test: Cytochrome panel assay with activity outcomes
# Settings: recombinant CYP, pro-luciferin dealkylation, luminescence, p450-cyp2c9; series mostly up to 57.1 µM
# On the % scale 0 is the no-effect control and ±100 the full control effect.
# Chain of Cytochrome P450 2C9 (Homo sapiens) (P11712 whole entry, looked up): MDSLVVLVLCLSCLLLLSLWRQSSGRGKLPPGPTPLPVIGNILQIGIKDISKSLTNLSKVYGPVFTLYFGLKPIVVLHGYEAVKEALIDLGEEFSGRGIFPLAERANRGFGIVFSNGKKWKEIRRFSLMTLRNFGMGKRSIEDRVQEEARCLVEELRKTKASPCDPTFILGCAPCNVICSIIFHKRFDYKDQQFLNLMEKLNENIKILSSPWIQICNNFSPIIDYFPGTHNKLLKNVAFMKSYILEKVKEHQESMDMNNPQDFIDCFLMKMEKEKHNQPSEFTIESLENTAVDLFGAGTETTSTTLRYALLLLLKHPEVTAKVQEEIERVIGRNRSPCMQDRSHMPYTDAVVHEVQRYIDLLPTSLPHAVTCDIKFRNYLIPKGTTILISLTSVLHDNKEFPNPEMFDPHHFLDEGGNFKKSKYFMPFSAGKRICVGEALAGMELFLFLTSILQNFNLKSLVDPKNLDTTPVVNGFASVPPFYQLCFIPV
SMILES,AC50,"activity, negative = inhibition"
C=CCn1c(SCc2ccc3c(c2)OCO3)nc2scc(-c3ccco3)c2c1=O,inactive,
CSc1nc(Oc2ccc(=O)[nH]n2)nc(N(C)C)n1,inactive,
CO[C@H]1COC(=O)[C@H](C)NC(=O)C/C=C\[C@@H](C)[C@@H](NS(=O)(=O)c2ccc(C)cc2)COC(=O)C/C=C\[C@@H]1C,,-2.5% [at 11.4 µM] (inactive)
CSc1nncn1/N=C/c1ccc2c(c1)OCO2,inactive,
CNc1c2c(nn1C)CCCC2,inactive,
COC(=O)c1ccc(N2CCN(CC(=O)c3ccc(-c4ccccc4)cc3)CC2)c([N+](=O)[O-])c1,5.01 µM (active),
FC(F)(F)c1ccc(N2CCOCC2)c(Nc2nc3ccccc3n3cnnc23)c1,15.8 µM (active),
CCOc1nc(N2CCCCC2)nc(-n2cc(-c3ccccc3)nn2)n1,2.24 µM (active),
Cc1csc(NC(=O)Cc2c[nH]c3ccccc23)n1,12.6 µM (active),
COc1ccc(CCN2CC34C=CC(O3)C(C(=O)NCc3ccccc3)C4C2=O)cc1OC (configuration not stated),inactive,
O=C(N/N=C\c1cn(-c2ccccc2)nc1-c1ccccc1)c1ccc2c(c1)OCO2,3.98 µM (active),
COc1cccc(/C=N/NC(=O)c2cccc([N+](=O)[O-])c2)c1OS(=O)(=O)c1ccc(C)cc1,3.55 µM (active),
O=C(O)c1ccccc1NCn1c(=S)sc2ccccc21,,-5.72% [at 11.4 µM] (inactive)
Cc1ccc(S(=O)(=O)N[C@H](C(=O)O)C(C)C)cc1,,-4.41% [at 11.4 µM] (inactive)
CN(C1CCCCC1)S(=O)(=O)c1ccc(NC(=S)NC(=O)c2cccs2)cc1,0.891 µM (active),
CCCCN1C(=O)C(NC(=O)C2CC2)(C(F)(F)F)C2=C1CC(C)(C)CC2=O (configuration not stated),6.31 µM (active),
CCCCCCCCCCCC1=C(O)C(=O)C=C(O)C1=O,inactive,
Cn1nc(C(F)(F)F)c(C(=O)Nc2ccc(F)cc2F)c1Sc1cccc(C(F)(F)F)c1,1.58 µM (active),
COc1ccc(NC(=O)C(c2ccc(OC)cc2)N(C)C(=O)CNC(C)=O)cc1 (configuration not stated),inactive,
CC[C@](N)(CCC(=O)O)C(=O)O,inactive,
CN1CCN(c2nc3cc(C(F)(F)F)ccc3n3cccc23)CC1,inactive,
C[C@@]12C=CC(=O)C=C1CC[C@@H]1[C@@H]2[C@H](O)C[C@]2(C)[C@@H]1CC[C@]2(O)C(=O)CO,inactive,

SMILES,AC50,"activity, negative = inhibition"
CC(=O)NCCNc1nc(-c2ccccc2C(F)(F)F)nc2ccccc12,,5.47% [at 2.29 µM] (inactive)
Cc1ccccc1-c1nc(-c2ccc(NC(=O)c3cccs3)cc2)no1,12.6 µM (active),
CCCCOC(=S)NC(=O)c1sc2ccccc2c1Cl,0.282 µM (active),
CCOc1ccc(NC(=O)N2CCC(C(N)=O)(N3CCCCC3)CC2)cc1,inactive,
N#Cc1cccc(-c2cncnc2NCc2ccccc2)c1,,-4.42% [at 2.29 µM] (inactive)
COc1ccc(CNc2ccnc(-c3ccccc3C(F)(F)F)n2)c(OC)c1,,3.78% [at 2.29 µM] (inactive)
Oc1cc2c(cc1O)[C@H](c1ccccc1)CNCC2,inactive,
Cc1nc(SC(C(=O)c2ccccc2)c2ccccc2)n[nH]1 (configuration not stated),4.47 µM (active),
CN(C)C(=O)c1ccc(-c2nccc(-n3ccnc3)n2)cc1,,17.2% [at 2.29 µM] (inactive)
C=C[C@@]1(C)CC(=O)[C@@]2(O)[C@@]3(C)[C@@H](O)CCC(C)(C)[C@@H]3[C@H](O)[C@H](OC(C)=O)[C@@]2(C)O1,inactive,
COc1ccc(NC(=O)N2CC3(CCN(C(=O)c4ccc(OC)cc4)CC3)C2)cc1,inactive,
Cc1ncsc1C(=O)N1N=C2/C(=C/c3ccccc3)CCCC2C1c1ccccc1 (configuration not stated),2.82 µM (active),
C=CCn1c(SCc2ccccc2)nc2scc(-c3ccc(C)o3)c2c1=O,inactive,
COc1ccc2cc3cc(C(=O)NCCCN4CCOCC4)oc3nc2c1,inactive,
Clc1ccc(CSC2=NCCN2)cc1Cl,,9.47% [at 11.4 µM] (inactive)
COc1ccc(NC(=O)CN2CCN(CC(=O)Nc3ccccc3Cl)CC2)cc1,8.91 µM (active),
CC(/C=C/c1ccco1)=N/NC(=O)c1ccccc1Cl,inactive,
S=C1NC2=C(C(c3ccc(Br)cc3)N1)N1CCC2CC1 (configuration not stated),22.4 µM (active),
Nc1c2c(nc3ccccc13)CCCC2,inactive,
O=C1CN=C(Nc2ccccc2)N1Cc1cccs1,17.8 µM (active),
COc1ccc2cc(CCNC(=O)C3CC3)c(=O)[nH]c2c1,inactive,
Nc1ccc(S(=O)(=O)NC(=O)c2ccccc2)cc1,,-4.1% [at 25.6 µM] (inactive)

SMILES,AC50,"activity, negative = inhibition"
N=C(N)SCCc1ccc(CCSC(=N)N)cc1,inactive,
CN(Cc1ccco1)c1nc(-c2ccoc2)nc2ccccc12,,-3.83% [at 2.29 µM] (inactive)
COc1ccc([C@@H](Nc2ccccn2)c2cc(C(C)(C)C)cc(C(C)(C)C)c2O)cc1,2.51 µM (active),
COc1cccc2c1C(=O)c1c(O)c3c(c(O)c1C2=O)C[C@@](O)(C(=O)CO)C[C@H]3O[C@H]1C[C@@H](N)[C@H](O)[C@@H](C)O1.[W],,3.88% [at 11.4 µM] (inactive)
Cc1ccc([C@@H](O)c2cnc(C)n2Cc2ccccc2)cc1,,-18.2% [at 11.4 µM] (inactive)
CC(C)=CCC/C(C)=C/CO/N=C1/C[C@@H](O)[C@@H](O)[C@@H]2[C@@H]3C(=O)N(Cc4ccccc4)C(=O)[C@H]3CC[C@H]12,,-1.37% [at 11.4 µM] (inactive)
CC(C)CO/N=C1/C[C@@H](O)[C@@H](O)[C@@H]2[C@@H]3C(=O)N([C@@H](C)c4ccccc4)C(=O)[C@H]3CC[C@@H]12,,-15.7% [at 11.4 µM] (inactive)
Cc1noc2ncnc(Oc3ccc4ccccc4c3)c12,25.1 µM (active),
NC(=O)c1ccc(N2CCCCC2)c(N2C(=O)C3CC=CCC3C2=O)c1 (configuration not stated),inactive,
OC[C@@H](O)CN1CCN(c2ccccc2)CC1,inactive,
CCOC(=O)COc1ccc(/C=C/[N+](=O)[O-])c(OCC(=O)OCC)c1,7.94 µM (active),
COc1ccc([C@H](O)c2ccccn2)cc1,,-12.5% [at 11.4 µM] (inactive)
CCCCn1c(NCc2ccccc2NS(=O)(=O)c2ccc(C)cc2)nc2ccccc21,1.58 µM (active),
N=C1/C(=C/c2cccs2)C(=O)N=C2SN=C(SCc3ccccc3)N12,0.316 µM (active),
COc1ccc(C(=O)N2CCC3(CCN(Cc4cc(C(F)(F)F)cc(C(F)(F)F)c4)CC3)CC2)cc1,inactive,
N#CC(C#N)=C(N)/C(C#N)=C/c1ccc(O)cc1,inactive,
Cc1ccc(N(C(=O)Cn2nnc(-c3ccc(F)cc3)n2)C(CC(C)C)C(=O)NCC2CCCO2)cc1 (configuration not stated),3.98 µM (active),
Cc1nc(CN2CCCCC2)c(O)c(=O)[nH]1,,7.96% [at 11.4 µM] (inactive)
Cn1cc(/C=N/n2cnc3scc(-c4ccccc4)c3c2=O)c2ccccc21,5.01 µM (active),
O=C(Nc1ccc(S(=O)(=O)N2CCCCC2)cc1)c1ccc(CN2CCc3ccccc3C2)cc1,3.16 µM (active),
CN1CCN(c2ncc3nc(-c4cn(C)c5ccccc45)c(=O)n(CCc4ccccc4)c3n2)CC1,inactive,
N#CCCn1c(=O)c(-c2cccs2)nc2cnc(Nc3ccccc3)nc21,inactive,

SMILES,AC50,"activity, negative = inhibition"
C[N+](C)(CCCOc1ccccc1)c1ccccc1,,-28.1% [at 25.6 µM] (inactive)
CCOC(=O)c1c(NC(=S)NC(=O)c2cnn(CC)c2)sc2c1CCC(C)C2 (configuration not stated),5.01 µM (active),
COc1cccc(NC(=O)CSc2nc3c(c(-c4ccco4)c2C#N)CCCC3)c1,inactive,
CCCc1c(OCCCOc2ccc(OCC(=O)O)cc2)ccc(CC=O)c1O,inactive,
Oc1ccc([C@@H]2CNCc3sccc32)cc1O,inactive,
Cc1ccc(OCC(=O)Nn2cnc3ccccc32)cc1,inactive,
CO[C@]1(NC(=O)CSCC#N)C(=O)N2C(C(=O)O)=C(CSc3nnnn3C)CS[C@H]21,inactive,
C[C@@]1(C(NC(=O)c2cccs2)c2ccc(-c3ccccc3)cc2)C[C@H]1C1CCCCC1 (some centres not stated),inactive,
O=C(O)C1=CCNCC1,inactive,
Fc1ccc(COc2ccc(Br)cc2CNCc2ccncc2)cc1,3.98 µM (active),
O=C(NC1CCCCC1)C(c1cccs1)N(Cc1cccs1)C(=O)c1ccco1 (configuration not stated),8.91 µM (active),
CO[C@@H]1/C=C\CC(=O)N[C@@H](C)C(=O)OC[C@@H](OC)[C@H](C)/C=C\CC(=O)OC[C@H]1C,,9.15% [at 11.4 µM] (inactive)
Cc1ccc(S(=O)(=O)N[C@H]2COC(=O)C/C=C\[C@H](C)[C@@H](NS(=O)(=O)c3ccc(C)cc3)COC(=O)C/C=C\[C@@H]2C)cc1,,-6.21% [at 11.4 µM] (inactive)
COCCn1c(=O)c(-c2cccc(C#N)c2)nc2cnc(N(C)C)nc21,inactive,
CCOC(=O)c1c(-c2ccc(C)o2)csc1NC(=S)NC(=O)N(C)C,10 µM (active),
O=[N+]([O-])c1ccc(-c2cnc(SCc3ccccc3Cl)[nH]2)cc1,3.98 µM (active),
c1cncc(-c2cc(NCc3cccs3)ncn2)c1,,-6.08% [at 2.29 µM] (inactive)
CC1(C)Cc2ccccc2C(NNC(=O)c2ccncc2)=N1,inactive,
Nc1ccc(N(c2ccccc2)c2ccc(N)cc2)cc1,7.08 µM (active),
CC(=O)NCCNc1nc(-c2ccc(C(=O)N(C)C)cc2)nc2ccccc12,,6.97% [at 2.29 µM] (inactive)
c1ccc(-c2nnc(SCc3nc4ccccc4[nH]3)n2Cc2ccco2)cc1,6.31 µM (active),
